Measured values: the supplement of paper PMC4166925
± gives the standard deviation of the averaged measurements. Over roughly 33,000 sequences, “E-score (dimensionless, -0.5 to 0.5)” has its median near -0.049; the highest 2% begin near 0.37. What follows is part of a selection rich in the highest values, with near analogues and random picks from the rest.

test system: T1, PmTbr T-box DNA-binding domain (GST fusion); test: PBM E-score of 8-mer (E-score (dimensionless, -0.5 to 0.5)); Tbr is Tbrain of the sea star Patiria miniata (Pm) or the sea urchin Strongylocentrotus purpuratus (Sp); higher = stronger binding preference; settings: the construct has about 5 more residues each side
T1 sequence: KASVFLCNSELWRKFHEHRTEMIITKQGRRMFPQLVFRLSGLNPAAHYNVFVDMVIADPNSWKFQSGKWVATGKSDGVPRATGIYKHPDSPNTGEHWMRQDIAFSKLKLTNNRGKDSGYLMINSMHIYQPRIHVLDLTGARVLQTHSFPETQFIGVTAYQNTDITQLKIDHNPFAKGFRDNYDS
Procedure: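 Universal protein-binding microarray (Agilent AMADID 016060, 60-bp probes with a 35-bp variable region) incubated with 200 nM GST-fused Patiria miniata Tbr T-box DNA-binding domain (residues 272-466) in PBS pH 7.5. Scored for every ungapped 8-mer (given with its reverse complement) by the Universal PBM Analysis Suite as E-score (modified Wilcoxon-Mann-Whitney enrichment, range -0.5 to 0.5; >0.45 counts as bound) and Z-score of median probe intensity. Two replicate arrays (datasets 1 and 2).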

Sequence	PBM E-score of 8-mer
AAGTGAGG	0.2407 ± 0.0011
AAGCGCCG	-0.0564 ± 0.022
CCCCTCTA	-0.143 ± 0.088
GGCATTTA	0.00349 ± 0.0029
CGATGTGA	0.228 ± 0.018
ATCCACAG	-0.0977 ± 0.018
GACACCCC	0.409 ± 0.031
AAACCCGG	-0.207 ± 0.0074
ACTGCACG	-0.149 ± 0.031
AGGTGGTA	0.415 ± 0.0043
ATTGTCGG	0.0329 ± 0.01
CACCTTGG	0.45511 ± 0.00014
GTGCGAAC	0.4794 ± 0.0017
CTTGACGC	0.27 ± 0.0032
AGTGCGTC	-0.147 ± 0.029
CGCGTGAA	0.398 ± 0.033
GATTAGAC	-0.0447 ± 0.044
CTTAGCGA	0.184 ± 0.025
AGCGTTGA	0.102 ± 0.055
AACAACAC	0.363 ± 0.01
AGTGCGAA	0.4725 ± 0.00067
CTCGCGAC	0.326 ± 0.0051

Sequence	PBM E-score of 8-mer
AATGTCAT	-0.164 ± 0.033
GACACTCC	0.336 ± 0.029
GTGGCTCA	0.0273 ± 0.048
GAGTGACC	-0.0846 ± 0.0063
ATCACTTC	0.293 ± 0.015
ACGCGCGA	0.3693 ± 0.0027
AATGACAT	-0.101 ± 0.054
AGGTGGCC	0.0319 ± 0.077
GGCATTAA	-0.146 ± 0.0047
GAAGTGCC	0.263 ± 0.019
AAGTGCTG	0.283 ± 0.0071
GGTGTTTA	0.399 ± 0.015
ATCTCACG	0.294 ± 0.016
AGCGAAAA	0.0819 ± 0.093
CAATGTCG	0.119 ± 0.014
GAGGGTGA	0.279 ± 0.005
GCCTCACA	0.224 ± 0.031
AGATAGTC	-0.0975 ± 0.03
AGCCCCAG	-0.138 ± 0.057
AGGCGTGA	0.4805 ± 0.00059
ACCATTAA	-0.0404 ± 0.015
GGGCCCAA	-0.154 ± 0.022

Sequence	PBM E-score of 8-mer
CGATCTAG	0.025 ± 0.0082
GGTAGAGA	-0.124 ± 0.0055
GGCGAGCA	-0.102 ± 0.048
AAAAGCTT	-0.0359 ± 0.065
GCAGGTGA	0.4392 ± 0.002
TCACACCA	0.48075 ± 0.00012
ACACCTAC	0.4763 ± 0.0017
CGAATTCC	-0.164 ± 0.079
TAAGGTGA	0.3578 ± 0.00067
ATCACCAA	0.17 ± 0.016
ACTTTTCT	0.0687 ± 0.099
CCTCACAA	0.155 ± 0.016
CAGATGTC	-0.0861 ± 0.049
GGAGATTA	-0.0891 ± 0.063
AATCTCAC	0.382 ± 0.0088
AACCTCGG	-0.124 ± 0.033
AGACTTTG	-0.00767 ± 0.055
AAATGTGC	0.206 ± 0.049
CACAGCTG	0.296 ± 0.0054
CGTGTGTC	0.204 ± 0.018
ACGCTTCT	0.106 ± 0.035
CAGTAGAC	-0.0988 ± 0.05

Sequence	PBM E-score of 8-mer
AAACTCTC	-0.00208 ± 0.031
CTCCTCAA	-0.204 ± 0.024
CAGCCAGA	-0.0394 ± 0.019
AACTTGTC	0.34353 ± 0.00012
CATCGCAG	0.0526 ± 0.063
AGGTGACT	0.31 ± 0.015
GGGCGTAA	0.118 ± 0.012
CCTTCACA	0.395 ± 0.014
TATAAGGA	-0.154 ± 0.073
ACCCTCAG	0.0121 ± 0.00031
GGTCGACC	-0.253 ± 0.033
CTAGGTAA	-0.173 ± 0.055
CAAACTGG	0.102 ± 0.039
CACTTGGC	0.236 ± 0.038
CAGACAGC	0.0475 ± 0.042
ATCACCAG	-0.0506 ± 0.043
AGGTGGCA	0.436 ± 0.0087
AGTGCGAG	0.405 ± 0.021
GGAGTTCA	-0.0635 ± 0.036
AAGCGAAA	-0.083 ± 0.07
GAGGTGAA	0.294 ± 0.0035
CAATAGCG	0.118 ± 0.13

Sequence	PBM E-score of 8-mer
CGACACCA	0.414 ± 0.01
GAGTGAAA	0.16 ± 0.1
CCGGTTGC	-0.0645 ± 0.0032
CATTAAGG	-0.136 ± 0.13
CGAAAGTC	0.0804 ± 0.023
CAGGCACC	-0.0396 ± 0.032
AGGTGGGA	0.418 ± 0.01
AAAGTGCG	0.315 ± 0.013
CTCACGCA	0.306 ± 0.019
CTGTGATA	0.2528 ± 0.0022
AGTCCTAG	-0.0285 ± 0.042
AGATTTTC	0.0361 ± 0.063
AACAGGTC	0.14 ± 0.036
ATCGCGAC	0.26 ± 0.021
AAAACGGG	-0.146 ± 0.0023
GCTAACAA	0.252 ± 0.013
CGCGACAG	0.308 ± 0.014
ACTACCTC	-0.248 ± 0.022
GTGTCATA	0.4057 ± 0.0013
ATAGCTAG	-0.0742 ± 0.12
TATAGCAA	-0.0376 ± 0.033
GCACCCGC	0.333 ± 0.012
